Measurements from publication PMC5540273 (PLoS ONE, 2017).

The molecules below were run on ROS1. Settings: concentration: 1 μM, replicates: in singlicate; n = 1.
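Also: KINOMEscan kinase panel screen.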

Row | SMILES | %Inh [%]
1 | OCCOCCn1ccc2ncnc(Nc3ccc(Oc4cccc(Cl)c4)c(Cl)c3)c21 | 0
2 | Clc1cccc(-c2nc(Nc3ccncc3)c3ccccc3n2)c1 [GW873004] | 20
3 | COc1ccc(NC(=O)c2ccc(-c3cc(-c4nnc(C)o4)ccc3C)cc2)cc1 [GW595885] | 0
4 | O=C(Nc1ccccc1F)NC1CCN(c2ccnc(Nc3ccc(F)cc3)n2)C1 (centres unmarked) [GSK1379722] | 22
5 | Nc1nc(-c2ccc3c(N)n[nH]c3c2)cc(N2CCCCC2)n1 [GSK2228768] | 6
6 | CN1CCC(n2cnc(-c3ccc(F)cc3)c2-c2ccnc(NC3CCNCC3)n2)CC1 [SB-229482] | 0
7 | Clc1cc(Nc2ncnc3cc[nH]c23)ccc1OCc1ccccn1 | 6
8 | COc1cc2c(Nc3cccc(NC(=O)c4ccccc4)c3)ncnc2cc1OCCCN1CCOCC1 [GSK223810] | 0
9 | CCc1nc(-c2cccc(N(C)S(=O)(=O)c3ccccc3)c2)c(-c2ccnc(Nc3ccc(N4CCN(C(C)=O)CC4)nc3)n2)s1 [GSK1645895] | 0
10 | Cc1ccc(O)cc1Nc1cc(C(F)(F)F)nc2ccc(-c3ccncc3)cc12 [GW630823] | 5
11 | c1ccc(-c2ccc3c(-c4ccnc(Nc5ccc6c(c5)OCCO6)n4)cnn3n2)cc1 [GW818941] | 5
12 | CSc1ccc(NC2=C(c3ccccc3Cl)C(=O)NC2=O)cc1 [SB-342411] | 0
13 | CS(=O)(=O)CCNCc1ccc(-c2ccc3ncnc(Nc4ccc(OCc5ccccc5)c(Cl)c4)c3c2)o1.Cl [GW574783] | 0
14 | COc1cc2ncnc(Nc3ccc(OCc4ccccc4Br)c(Cl)c3)c2cc1OC.Cl [GI261590] | 4
15 | CC(C)N1CCC(n2cnc(-c3ccc(F)cc3)c2-c2ccnc(N)n2)CC1 [SB-223132] | 0
16 | Cn1cc(-c2ccc3c(c2)CCN3C(=O)Cc2cccc(C(F)(F)F)c2)c2c(N)ncnc21 [GSK2606414] | 0
17 | COc1ccc(Nc2nccc(N3CCC(NC(=O)c4cccc(NC(C)=O)c4)C3)n2)cc1 (centres unmarked) [GSK1379732] | 8
18 | Nc1nc(-c2ccc3c(N)n[nH]c3c2)cc(N2CCC[C@@H](C(=O)Nc3ccccc3)C2)n1.O=C(O)C(F)(F)F.O=C(O)C(F)(F)F [GSK2288359] | 0
19 | CN1c2ccc(-c3ccc(C(=O)NCCO)cc3)cc2-c2[nH]ncc2S1(=O)=O | 8
20 | N#Cc1ccc(Oc2ccc(Nc3ncnc4cc[nH]c34)cc2Cl)cc1 | 0
21 | Cl.c1ccc(Cn2ncc3cc(Nc4ncnc5ccccc45)ccc32)cc1 [GW273749] | 10
22 | Nc1nccc2scc(-c3ccc4c(c3)CCN4C(=O)Cc3cc(F)ccc3F)c12 [GSK2587663] | 16
23 | Nc1nc(-c2cccnc2)c(-c2ccnc3ccccc23)s1 [GW684083] | 25
